Source: PubChem BioAssay (several laboratories)
Shown are actives, neighbours in structure and some others; about 27% of the full set was active somewhere.
CYP2C19 inh – inhibitors of human CYP2C19; CYP2C19 Supersomes, luciferin-H EGE luminescence, 30 min; inhibition, % at 5 µM; 96,000 tested, 21% active;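 active means CYP2C19 inhibition above a set limit at 5 µM in the primary screen, cut at about 50% in these data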
Target sequence (P33261 whole entry, looked up): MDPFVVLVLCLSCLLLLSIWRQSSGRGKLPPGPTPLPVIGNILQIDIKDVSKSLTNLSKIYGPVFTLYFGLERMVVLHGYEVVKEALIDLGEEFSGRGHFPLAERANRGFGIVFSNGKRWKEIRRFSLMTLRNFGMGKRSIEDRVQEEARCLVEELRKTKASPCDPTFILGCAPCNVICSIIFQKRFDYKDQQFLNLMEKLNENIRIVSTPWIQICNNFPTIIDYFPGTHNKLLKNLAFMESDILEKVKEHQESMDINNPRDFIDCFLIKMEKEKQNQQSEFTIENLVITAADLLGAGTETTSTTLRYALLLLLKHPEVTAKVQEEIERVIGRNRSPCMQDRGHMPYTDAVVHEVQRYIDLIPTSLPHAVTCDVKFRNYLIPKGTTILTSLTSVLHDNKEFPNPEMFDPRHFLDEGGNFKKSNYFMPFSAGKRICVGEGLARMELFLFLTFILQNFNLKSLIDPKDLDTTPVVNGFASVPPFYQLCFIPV
CYP2C9 act – CYP2C9 (human) activation | P11712 | recombinant CYP2C9, luciferin-H conversion, luminescence; hits give high values; factor 1 = untreated enzyme, 0 = blocked | activation factor at 5 µM | 96,000 tested, 1.4% active;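 active means activation factor of 2 or more for CYP2C9 at a 5 µM dose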
Cav32 inh – inhibitors of human Cav3.2 T-type calcium channel; O95180; Cav3.2-expressing cells, Fluo-4 calcium fluorescence FDSS; hits give low values; B-score at 10 µM; 100,000 tested, 4% active; AID 449739;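 active means single-dose well whose peak fluorescence ratio is a statistical outlier from its plate by either plate-standardised score or position-corrected B-score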
CYP2C19 activ – increases human CYP2C19 enzyme activity; P33261; recombinant CYP2C19, luciferin-H EGE luminescence; hits give high values; 0 = fully inhibited enzyme, 1 = untreated enzyme; activation factor at 5 µM; 96,000 tested, under 10 active; AID 1025;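 active means activation factor of at least 2 at 5 µM in the primary screen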
CYP2C9 inh – blocks human cytochrome P450 2C9 | 96,000 tested, 20% active | AID 777 | CYP2C9 Supersomes, luciferin-H conversion, luminescence | inhibition, % at 5 µM;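 active means blocking of liver enzyme CYP2C9 beyond about 50% at 5 µM, limit read from the data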
Of the large screens only hits and unclear results are named; the others gave an inactive call.

COC(=O)c1nn(-c2ccccc2)c(=O)cc1Oc1ccc(Cl)cc1	none
C=CCSC1=NC(N)=C(C#N)C2(CCCCC2)C1C(N)=O (stereo not drawn)	CYP2C19 inh 88.8
CCCCC(CCC(=O)Nc1ccccc1C(=O)OCC)C(=O)O (stereo not drawn)	CYP2C9 inh 59.1
O=C(COc1ccccc1)Nc1nnc(-c2ccccc2)o1	none
CCOCCCNS(=O)(=O)c1ccc(OC)c(Cl)c1Cl	none (no result: CYP2C19 inh, CYP2C9 act, CYP2C19 activ, CYP2C9 inh)
CN1CCCc2cc3c(C(F)(F)F)cc(=O)oc3nc21	none (no result: Cav32 inh)
O=C(Nc1ccc2c(c1)N(Cc1ccccc1)C(=O)c1ccccc1S2)NC1CC1	CYP2C19 inh 87, CYP2C9 inh 76
CCCCCn1ccc(=O)c2c(C(F)(F)F)nccc21	none (no result: CYP2C19 inh, CYP2C9 act, CYP2C19 activ, CYP2C9 inh)
CN1C(=O)N2CN(C3CCCCC3)CN3C(=O)N(C)C1C23 (stereo not drawn)	none
Cc1nn(C)c(Oc2cccc(Cl)c2)c1C(=O)O	none
O=C(Nc1nc(-c2ccccc2)cs1)c1cccnc1	CYP2C19 inh 67
Cc1cccc(-c2noc(CN(C(=O)c3c(-c4ccccc4Cl)noc3C)C(C)C)n2)c1	CYP2C19 inh 91, Cav32 inh -5, CYP2C9 inh 63
C=CCOc1cccc(C2C(C(=O)c3ccco3)=C(O)C(=O)N2Cc2ccncc2)c1 (stereo not drawn)	CYP2C9 inh 83.9
CCN(CC)S(=O)(=O)c1cccc(-c2cn3cc(C)ccc3n2)c1	CYP2C19 inh 61, CYP2C9 inh 67
Cc1ccc(C)c(N2CCN(C(=O)COc3cc(=O)n(C)c4ccccc34)CC2)c1	none (no result: Cav32 inh)
COc1ccc(CCNC(=O)COc2ccc(S(=O)(=O)N3CCOCC3)cc2)cc1OC	Cav32 inh -4.3, CYP2C9 inh 50
Cc1csc(NC(=O)C2CCN(C(=O)CSc3nnc(C)n3Cc3ccccc3)CC2)n1	none
O=C(CSc1ncn[nH]1)NCCCc1ccccc1	CYP2C19 inh 57
Cn1cnc(S(=O)(=O)N2CCc3ccccc32)c1	none (no result: Cav32 inh)
O=C(OCCN1CCCCC1)c1ccccc1Cl	CYP2C19 inh 60
O=C(CCN1C(=O)c2ccccc2C1=O)N1CCN(c2ccccc2)CC1	none
COc1ccc(N2CCN(C(=O)CSc3nnc(-c4cccnc4)n3-c3ccccc3)CC2)cc1	none
CCCCNC(=O)c1onc(CSc2cc(C)cc(C)c2)c1C(=O)NCCCC	none (no result: CYP2C19 inh, CYP2C9 act, CYP2C19 activ, CYP2C9 inh)
O=C(N1CCOCC1)N1CCN(Cc2ccccc2)CC1	CYP2C19 inh 82
Cc1ccc(C)c(NC(=S)NCc2ccc3c(c2)OCO3)c1	CYP2C19 inh 56
CCC(C)C1C(C#N)=C(N)Oc2n[nH]c(C)c21 (stereo not drawn)	none (no result: CYP2C19 inh, CYP2C9 act, CYP2C19 activ, CYP2C9 inh)
CCCn1c(C)cc(C(=O)COC(=O)c2cc(S(=O)(=O)NCC(C)C)c(Cl)cc2Cl)c1C	CYP2C19 inh 66
C=CCNC(=O)c1onc(CSc2ccc(F)c(F)c2)c1C(=O)NCC=C	none (no result: CYP2C19 inh, CYP2C9 act, CYP2C19 activ, CYP2C9 inh)
Cn1c(SCc2ccc(C#N)cc2)nnc1-c1cccc(Cl)c1	CYP2C19 inh 74
Nc1[nH]ncc1C(=O)Nc1cccc(C(F)(F)F)c1	none
CC(Oc1ccc(Cl)cc1Cl)C(=O)N(Cc1ccco1)C1CCS(=O)(=O)C1 (stereo not drawn)	none
O=C(c1cccc(Cl)c1)N1CCN(C(=O)c2ccccc2F)CC1	CYP2C19 inh 65.7, CYP2C9 inh 54.5
Cc1ccc(NC(=O)CSC2=Nc3ccccc3C3CC=NN23)c(C)c1 (stereo not drawn)	CYP2C19 inh 92.9
Cc1nc2ccccc2cc1C(=O)NCc1ccco1	none
Cn1c(=O)[nH]c(=O)c2[nH]c(N(Cc3ccccc3)Cc3ccccc3)nc21	CYP2C9 inh 55.6
COc1ccccc1C(=O)N1C(CC(=O)Nc2cc(Cl)ccc2C)C(=O)NC2CCCCC21 (stereo not drawn)	none
COc1ccc(C(=O)/C=C(\C)Nc2ccc(NC(C)=O)cc2)cc1	none
Cc1cc2c(s1)CCCCC(=O)N2	none
Oc1ccc(C=Nc2ccc3ncccc3c2)c(O)c1	CYP2C19 inh 56 (no result: Cav32 inh)
COCCn1c(SCc2nc(N)nc(Nc3ccccc3C)n2)nc2ccccc2c1=O	CYP2C9 inh 71
CCN1/C(=C/c2ccc3cccc(C)c3[n+]2CC)Sc2ccccc21	Cav32 inh -3.87
N#Cc1nc(Cc2ccccc2)oc1N1CCC(C(N)=O)CC1	none
Cn1c(C(=O)O)c(CC(=O)Nc2ccc(F)cc2F)c2ccccc21	CYP2C19 inh 77.5, CYP2C9 inh 95.1
CSc1ncc(CNc2cc([N+](=O)[O-])ccc2C)c(N)n1	none (no result: CYP2C19 inh, CYP2C9 act, CYP2C19 activ, CYP2C9 inh)
COc1ccc(C)cc1NC(=O)c1cc2ccccc2cc1OCC(=O)NCc1ccco1	none
c1ccc(C(Cc2nc(-c3ccccn3)no2)c2ccccc2)cc1	CYP2C9 inh 54
CCOC(=O)C1CCN(C(=O)Cc2cccs2)CC1	CYP2C19 inh 59
Cc1ccc(NC(=O)CC2Oc3ccccc3NC2=O)c(C)c1 (stereo not drawn)	none
O=C1NNC(=O)C2C3C=CC(C4CC34)C12 (stereo not drawn)	none
COc1ccc(C2=NOC(C)(c3nnc(-c4ccc(Cl)cc4)o3)C2)cc1 (stereo not drawn)	none (no result: CYP2C19 inh, CYP2C9 act, CYP2C19 activ, CYP2C9 inh)
Cc1nc(CCNC(=O)Cc2ccc(Cl)cc2)cs1	CYP2C19 inh 56
CCOC(=O)c1cc2sc(C)cc2n1CCCN1C(=O)c2ccccc2C1=O	CYP2C9 inh 57
COc1ccc(NS(=O)(=O)c2cccc(C(=O)N/N=C(\C)c3ccc(-n4ccnc4)cc3)c2)cc1	CYP2C19 inh 92.7, CYP2C9 inh 99.2
CCOC(=O)N1CCC(c2cc(=O)n3[nH]c(C)c(-c4ccc(F)cc4)c3n2)CC1	CYP2C9 inh 68 (no result: Cav32 inh)
